Assay results from the supplement of paper PMC11732987, “Enantioselective OTUD7B fragment discovery through chemoproteomics screening and high-throughput optimisation” (Communications Chemistry, 2025).

How the values were obtained:
Test in all cases: log2 ratio of Biotin-Ahx-Ub-VS probe labelling (fragment/DMSO); higher = less target engagement (more negative = stronger competition), active = hit call of the paper (q ≤ 0.05, log2 ratio ≤ -1)
Settings in all cases: compound concentration: 200 uM; treatment time: 3 h
[1] = target: USP34 (UniProt Q70CQ2)
Sequence of USP34 (Q70CQ2 whole entry, the tested form may be a part): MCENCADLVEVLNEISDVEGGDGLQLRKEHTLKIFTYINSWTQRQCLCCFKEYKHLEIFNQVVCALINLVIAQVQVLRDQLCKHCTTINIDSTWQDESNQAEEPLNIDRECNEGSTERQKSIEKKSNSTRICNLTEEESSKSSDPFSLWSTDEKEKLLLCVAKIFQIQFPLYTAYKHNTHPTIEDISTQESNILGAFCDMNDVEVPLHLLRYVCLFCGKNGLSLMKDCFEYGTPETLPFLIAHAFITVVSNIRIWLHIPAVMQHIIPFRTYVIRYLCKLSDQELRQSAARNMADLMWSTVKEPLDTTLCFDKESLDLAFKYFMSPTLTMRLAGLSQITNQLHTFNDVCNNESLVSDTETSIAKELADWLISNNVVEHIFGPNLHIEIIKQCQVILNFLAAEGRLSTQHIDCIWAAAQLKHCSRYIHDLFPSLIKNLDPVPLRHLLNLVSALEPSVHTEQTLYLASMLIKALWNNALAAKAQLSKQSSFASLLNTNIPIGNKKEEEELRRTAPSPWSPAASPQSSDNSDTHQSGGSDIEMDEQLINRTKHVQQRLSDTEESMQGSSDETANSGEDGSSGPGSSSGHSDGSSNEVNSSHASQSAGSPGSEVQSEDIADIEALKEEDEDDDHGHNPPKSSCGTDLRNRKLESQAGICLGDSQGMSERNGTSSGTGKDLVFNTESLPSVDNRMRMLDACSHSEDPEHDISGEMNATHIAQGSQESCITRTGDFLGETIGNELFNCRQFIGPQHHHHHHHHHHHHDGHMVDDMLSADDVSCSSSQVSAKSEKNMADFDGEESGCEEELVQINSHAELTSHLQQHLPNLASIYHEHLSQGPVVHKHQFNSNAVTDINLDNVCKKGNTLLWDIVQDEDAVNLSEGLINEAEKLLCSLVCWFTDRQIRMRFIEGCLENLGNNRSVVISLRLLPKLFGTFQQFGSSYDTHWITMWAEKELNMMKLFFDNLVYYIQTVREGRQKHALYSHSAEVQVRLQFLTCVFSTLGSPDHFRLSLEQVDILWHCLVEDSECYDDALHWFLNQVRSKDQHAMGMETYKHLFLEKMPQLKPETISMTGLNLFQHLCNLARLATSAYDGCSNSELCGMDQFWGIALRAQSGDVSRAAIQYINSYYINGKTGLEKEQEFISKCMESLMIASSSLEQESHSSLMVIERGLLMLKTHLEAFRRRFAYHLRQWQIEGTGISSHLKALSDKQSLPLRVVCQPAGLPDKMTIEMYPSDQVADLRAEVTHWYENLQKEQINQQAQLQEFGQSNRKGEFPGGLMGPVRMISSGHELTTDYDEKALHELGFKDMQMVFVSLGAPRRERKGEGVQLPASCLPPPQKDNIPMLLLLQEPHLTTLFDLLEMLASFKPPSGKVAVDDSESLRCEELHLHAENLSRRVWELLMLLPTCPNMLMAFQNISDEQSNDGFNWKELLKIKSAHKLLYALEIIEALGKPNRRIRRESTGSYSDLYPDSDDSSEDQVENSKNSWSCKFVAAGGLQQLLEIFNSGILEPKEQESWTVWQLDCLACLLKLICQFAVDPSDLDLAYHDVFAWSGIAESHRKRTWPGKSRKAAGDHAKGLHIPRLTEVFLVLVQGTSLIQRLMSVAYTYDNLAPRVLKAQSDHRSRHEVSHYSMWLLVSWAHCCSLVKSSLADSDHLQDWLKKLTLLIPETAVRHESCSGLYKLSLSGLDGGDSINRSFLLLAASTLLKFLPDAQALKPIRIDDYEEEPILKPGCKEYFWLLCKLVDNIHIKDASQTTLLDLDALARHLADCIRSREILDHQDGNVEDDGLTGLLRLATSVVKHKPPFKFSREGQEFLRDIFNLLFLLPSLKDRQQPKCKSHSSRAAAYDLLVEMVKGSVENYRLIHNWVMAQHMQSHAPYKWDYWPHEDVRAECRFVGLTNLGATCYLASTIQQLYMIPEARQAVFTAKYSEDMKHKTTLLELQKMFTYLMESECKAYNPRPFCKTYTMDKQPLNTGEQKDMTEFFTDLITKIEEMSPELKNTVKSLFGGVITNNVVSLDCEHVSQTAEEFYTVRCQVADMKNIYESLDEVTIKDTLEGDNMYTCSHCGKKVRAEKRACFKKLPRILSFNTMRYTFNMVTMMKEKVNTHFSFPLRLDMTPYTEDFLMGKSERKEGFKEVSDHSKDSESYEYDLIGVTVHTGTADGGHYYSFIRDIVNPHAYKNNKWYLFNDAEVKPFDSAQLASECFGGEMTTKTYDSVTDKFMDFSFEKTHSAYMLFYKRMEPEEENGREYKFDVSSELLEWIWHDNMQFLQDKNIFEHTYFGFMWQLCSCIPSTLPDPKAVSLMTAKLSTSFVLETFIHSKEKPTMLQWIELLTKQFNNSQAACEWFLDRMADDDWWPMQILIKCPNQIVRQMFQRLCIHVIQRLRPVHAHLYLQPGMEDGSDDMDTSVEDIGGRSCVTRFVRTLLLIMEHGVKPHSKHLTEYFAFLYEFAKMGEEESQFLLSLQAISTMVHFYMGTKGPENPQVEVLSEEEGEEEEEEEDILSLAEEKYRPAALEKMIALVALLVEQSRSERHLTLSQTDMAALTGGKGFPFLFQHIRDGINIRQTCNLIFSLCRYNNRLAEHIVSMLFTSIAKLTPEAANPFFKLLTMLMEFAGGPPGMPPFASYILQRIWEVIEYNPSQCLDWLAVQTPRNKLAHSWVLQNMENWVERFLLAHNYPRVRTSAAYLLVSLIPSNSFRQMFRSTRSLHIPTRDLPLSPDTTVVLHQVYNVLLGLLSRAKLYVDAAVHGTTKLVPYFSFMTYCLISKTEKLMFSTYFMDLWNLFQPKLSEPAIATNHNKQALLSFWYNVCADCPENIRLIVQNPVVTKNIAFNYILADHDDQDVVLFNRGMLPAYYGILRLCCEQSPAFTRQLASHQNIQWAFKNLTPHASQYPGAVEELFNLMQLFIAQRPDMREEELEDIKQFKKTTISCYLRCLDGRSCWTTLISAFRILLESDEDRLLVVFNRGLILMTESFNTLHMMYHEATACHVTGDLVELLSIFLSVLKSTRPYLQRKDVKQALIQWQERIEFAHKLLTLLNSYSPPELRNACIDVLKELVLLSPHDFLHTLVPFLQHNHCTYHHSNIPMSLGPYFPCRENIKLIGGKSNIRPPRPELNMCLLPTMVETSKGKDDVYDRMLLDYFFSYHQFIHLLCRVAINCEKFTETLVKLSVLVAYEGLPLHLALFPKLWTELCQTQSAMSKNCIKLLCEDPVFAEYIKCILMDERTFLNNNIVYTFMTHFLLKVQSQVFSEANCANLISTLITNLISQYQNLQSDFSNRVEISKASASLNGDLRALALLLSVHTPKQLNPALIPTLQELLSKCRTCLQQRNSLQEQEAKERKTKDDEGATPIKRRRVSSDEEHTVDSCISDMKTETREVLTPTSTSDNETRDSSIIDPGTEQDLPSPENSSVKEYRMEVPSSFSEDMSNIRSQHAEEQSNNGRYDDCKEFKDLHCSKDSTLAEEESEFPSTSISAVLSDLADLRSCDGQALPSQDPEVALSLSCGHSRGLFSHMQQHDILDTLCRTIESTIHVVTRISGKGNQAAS
How it was run: (§1)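 HEK293T lysate in Tris/CHAPS/IGEPAL buffer with protease inhibitors (495 µg per sample) was given fragment at 200 µM or vehicle for 3 h, in triplicate. It then received Biotin-Ahx-Ub-VS at 0.5 µM final for 1 h. Labelled DUBs were NeutrAvidin-enriched, digested with LysC and trypsin, and run by diaPASEF LC-MS/MS. Values are average log2 fragment/vehicle ratios by unpaired t-test on global-median-normalised Spectronaut quantities of proteins with ≥2 unique peptides.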

[2] = target: T1, USP36 (UniProt Q9P275)
T1 sequence (whole entry): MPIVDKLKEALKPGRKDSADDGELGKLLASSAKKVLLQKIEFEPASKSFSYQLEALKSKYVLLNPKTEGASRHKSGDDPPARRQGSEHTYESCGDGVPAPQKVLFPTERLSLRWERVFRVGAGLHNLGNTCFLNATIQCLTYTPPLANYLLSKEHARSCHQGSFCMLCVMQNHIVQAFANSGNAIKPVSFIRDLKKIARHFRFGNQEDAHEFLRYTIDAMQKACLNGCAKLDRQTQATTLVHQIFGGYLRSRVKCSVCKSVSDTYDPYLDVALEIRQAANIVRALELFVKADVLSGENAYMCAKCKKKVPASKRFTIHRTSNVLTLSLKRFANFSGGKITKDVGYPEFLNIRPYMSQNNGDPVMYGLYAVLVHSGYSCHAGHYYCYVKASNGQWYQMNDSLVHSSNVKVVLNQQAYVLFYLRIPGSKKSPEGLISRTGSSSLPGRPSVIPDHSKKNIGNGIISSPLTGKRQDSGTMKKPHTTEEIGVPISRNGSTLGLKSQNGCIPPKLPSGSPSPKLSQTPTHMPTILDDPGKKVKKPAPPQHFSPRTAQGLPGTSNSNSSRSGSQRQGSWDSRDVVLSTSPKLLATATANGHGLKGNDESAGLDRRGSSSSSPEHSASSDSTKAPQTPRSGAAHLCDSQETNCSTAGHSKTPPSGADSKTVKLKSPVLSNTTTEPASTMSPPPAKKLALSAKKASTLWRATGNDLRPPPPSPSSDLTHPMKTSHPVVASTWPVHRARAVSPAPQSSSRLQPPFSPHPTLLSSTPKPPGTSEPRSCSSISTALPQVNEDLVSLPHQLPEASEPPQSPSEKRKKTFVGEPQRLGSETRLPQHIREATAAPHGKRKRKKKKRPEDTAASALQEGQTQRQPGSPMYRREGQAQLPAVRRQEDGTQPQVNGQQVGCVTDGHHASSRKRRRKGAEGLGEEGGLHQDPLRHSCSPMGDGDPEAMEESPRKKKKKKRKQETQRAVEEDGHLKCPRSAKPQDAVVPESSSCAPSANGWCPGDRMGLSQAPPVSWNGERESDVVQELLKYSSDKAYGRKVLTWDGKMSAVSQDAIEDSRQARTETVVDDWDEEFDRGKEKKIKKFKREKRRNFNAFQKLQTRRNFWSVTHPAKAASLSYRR
How it was run: as §1

[3] = target: T2, USP38 (UniProt Q8NB14)
T2 sequence (whole entry): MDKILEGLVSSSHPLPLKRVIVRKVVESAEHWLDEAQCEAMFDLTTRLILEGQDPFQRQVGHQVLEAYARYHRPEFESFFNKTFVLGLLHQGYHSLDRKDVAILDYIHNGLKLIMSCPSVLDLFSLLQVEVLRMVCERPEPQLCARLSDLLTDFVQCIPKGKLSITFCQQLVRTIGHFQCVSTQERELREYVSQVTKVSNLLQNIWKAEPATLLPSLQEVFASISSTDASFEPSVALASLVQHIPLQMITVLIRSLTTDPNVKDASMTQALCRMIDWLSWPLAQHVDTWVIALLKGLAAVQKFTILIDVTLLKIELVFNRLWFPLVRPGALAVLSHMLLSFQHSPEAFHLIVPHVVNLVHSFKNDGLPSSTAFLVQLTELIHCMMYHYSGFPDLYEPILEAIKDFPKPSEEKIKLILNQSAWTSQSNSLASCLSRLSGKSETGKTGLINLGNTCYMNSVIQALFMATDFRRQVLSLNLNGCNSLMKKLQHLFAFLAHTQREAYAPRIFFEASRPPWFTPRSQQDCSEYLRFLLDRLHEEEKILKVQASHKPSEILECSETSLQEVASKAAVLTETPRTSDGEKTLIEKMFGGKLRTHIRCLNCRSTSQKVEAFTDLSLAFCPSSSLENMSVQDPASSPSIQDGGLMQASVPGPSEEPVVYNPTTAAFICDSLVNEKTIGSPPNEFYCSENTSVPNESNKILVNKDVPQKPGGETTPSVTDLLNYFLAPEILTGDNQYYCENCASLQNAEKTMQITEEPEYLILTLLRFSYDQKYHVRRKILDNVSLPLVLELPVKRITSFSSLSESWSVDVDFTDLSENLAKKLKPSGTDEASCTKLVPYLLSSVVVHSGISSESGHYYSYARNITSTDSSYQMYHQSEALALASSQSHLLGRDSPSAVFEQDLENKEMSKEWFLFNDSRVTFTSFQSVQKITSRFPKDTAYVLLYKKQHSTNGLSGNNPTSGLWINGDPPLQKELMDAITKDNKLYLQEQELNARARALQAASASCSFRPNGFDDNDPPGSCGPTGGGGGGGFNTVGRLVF
How it was run: as §1

[4] = target: T3, USP39 (UniProt Q53GS9)
T3 sequence (whole entry): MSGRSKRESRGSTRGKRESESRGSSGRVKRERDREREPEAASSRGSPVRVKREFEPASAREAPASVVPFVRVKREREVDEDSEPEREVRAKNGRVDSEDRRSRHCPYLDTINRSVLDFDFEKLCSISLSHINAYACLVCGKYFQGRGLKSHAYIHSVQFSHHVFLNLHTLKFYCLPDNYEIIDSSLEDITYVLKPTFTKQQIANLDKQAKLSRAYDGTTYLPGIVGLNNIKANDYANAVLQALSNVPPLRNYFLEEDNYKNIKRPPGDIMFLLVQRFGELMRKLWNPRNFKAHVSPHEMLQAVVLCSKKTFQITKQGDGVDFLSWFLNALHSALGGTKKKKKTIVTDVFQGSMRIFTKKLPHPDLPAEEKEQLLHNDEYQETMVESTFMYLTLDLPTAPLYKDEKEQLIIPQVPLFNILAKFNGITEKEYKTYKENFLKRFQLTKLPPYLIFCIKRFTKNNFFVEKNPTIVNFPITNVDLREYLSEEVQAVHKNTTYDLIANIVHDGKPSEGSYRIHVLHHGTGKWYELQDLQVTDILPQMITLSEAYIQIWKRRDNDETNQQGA
How it was run: as §1

[5] = target: T4, USP4 (UniProt Q13107)
T4 sequence (whole entry): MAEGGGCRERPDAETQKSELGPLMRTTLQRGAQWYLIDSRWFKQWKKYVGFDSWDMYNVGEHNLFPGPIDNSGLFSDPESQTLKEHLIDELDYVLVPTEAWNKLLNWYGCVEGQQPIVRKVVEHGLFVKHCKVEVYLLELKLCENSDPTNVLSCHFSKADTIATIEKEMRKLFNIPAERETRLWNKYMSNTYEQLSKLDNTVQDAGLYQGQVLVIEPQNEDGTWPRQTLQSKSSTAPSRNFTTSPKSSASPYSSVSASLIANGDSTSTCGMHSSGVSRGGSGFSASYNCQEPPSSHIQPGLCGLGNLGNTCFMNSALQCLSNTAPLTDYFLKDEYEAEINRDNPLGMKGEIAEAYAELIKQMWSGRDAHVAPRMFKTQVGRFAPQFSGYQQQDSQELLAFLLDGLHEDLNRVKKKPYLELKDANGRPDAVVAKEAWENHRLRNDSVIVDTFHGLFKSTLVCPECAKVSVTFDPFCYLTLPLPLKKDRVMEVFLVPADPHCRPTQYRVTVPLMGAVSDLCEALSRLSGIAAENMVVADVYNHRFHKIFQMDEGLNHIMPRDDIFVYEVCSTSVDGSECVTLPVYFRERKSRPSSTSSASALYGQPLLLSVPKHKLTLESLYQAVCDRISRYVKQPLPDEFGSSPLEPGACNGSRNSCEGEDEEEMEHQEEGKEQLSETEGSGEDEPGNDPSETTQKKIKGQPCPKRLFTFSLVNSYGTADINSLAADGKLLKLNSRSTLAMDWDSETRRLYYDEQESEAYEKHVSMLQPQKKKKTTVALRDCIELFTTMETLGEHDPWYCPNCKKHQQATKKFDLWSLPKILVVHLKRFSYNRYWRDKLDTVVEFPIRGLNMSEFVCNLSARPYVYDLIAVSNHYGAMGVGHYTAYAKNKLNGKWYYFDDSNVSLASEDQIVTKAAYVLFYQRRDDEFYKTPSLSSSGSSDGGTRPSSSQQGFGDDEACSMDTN
How it was run: as §1

Measured: log2 ratio of Biotin-Ahx-Ub-VS probe labelling

COCC[C@@H](NC(=O)CCl)c1ccccc1
inactive: [1] -0.0495 | [2] -0.11 | [3] 0.0786 | [4] -0.0498 | [5] 0.0432
